The results in this text go back to PubChem BioAssay (EPA / NIEHS).

Structures are written as SMILES. Results filed as inconclusive are left out. Active and inactive are the calls of the source. How the source made its calls, unless noted: active means hit-call score of the fitted dose curve at least 0.9, where 1 is the maximum; inactive means score below 0.9.

A short description of test [1]: ATG_Sox_CIS: Attagene CIS-FACTORIAL HepG2 Assay for human SRY-box transcription factor (SOX) (AID 2282960). The note with it: HepG2 Attagene cis-factorial SOX reporter, mRNA; actives raise or lower the signal. The gist of the method:
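Fluorescence-labelled cDNA fragments from reporter transcripts, sized by CE, give the signal. Cells: HepG2, transiently transfected with cis-regulated reporter units. Exposure 24 h; DMSO negative control; bidirectional curve fitting.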

Test [2] concerns the target Transcription factor Sp1 (Homo sapiens) (UniProt P08047). The experiment in a line: ATG_Sp1_CIS: Attagene CIS-FACTORIAL HepG2 Assay for human Specificity Protein 1 (Sp1) (AID 2282961). The note with it: HepG2 Sp1 cis-reporter transcription, actives raise or lower the signal. The gist of the method:
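Chemicals are dosed onto HepG2 cells transfected with multiple cis-promoter reporter constructs, and after 24 h reporter RNA is reverse-transcribed, PCR-amplified and resolved by capillary electrophoresis for fluorescence quantitation; activity is scored up or down against DMSO.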

The nature of test [3]: ATG_SREBP_CIS: Attagene CIS-FACTORIAL HepG2 Assay for human Sterol Regulatory Element Binding (SREBP) (AID 2282962). The conditions noted are these: HepG2 Attagene cis-factorial SREBP reporter, mRNA; actives raise or lower the signal. The gist of the method: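 Endogenous SREBP activity read as cis-element-driven reporter transcript in transiently transfected HepG2, 24 h post-dosing; quantified via RT-PCR plus capillary electrophoresis of fluorescent fragments. Gain or loss of signal fitted relative to DMSO baseline.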

In test [4] the target is Signal transducer and activator of transcription 3 (Homo sapiens) (UniProt P40763). Kind of test: ATG_STAT3_CIS: Attagene CIS-FACTORIAL HepG2 Assay for human Signal Transducer and Activator of Transcription 3 (STAT3) (AID 2282963). The note with it: HepG2, Attagene cis-factorial STAT3 reporter transcription; actives raise or lower the signal. The gist of the method:
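Readout: fluorescent reporter mRNA fragments resolved by capillary electrophoresis. Setup: HepG2 transfected with MRTUs reporting endogenous transcription-factor activity, dosed 24 h. Gain or loss of signal fitted bidirectionally against DMSO control.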

A short description of test [5]: ATG_TA_CIS: Attagene CIS-FACTORIAL HepG2 Assay for human TA Basal Promoter (AID 2282964). The conditions noted are these: HepG2 Attagene CIS-factorial TA basal promoter reporter; actives raise or lower the signal. The gist of the method:
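Steps: transfect HepG2 with MRTUs; dose 24 h; isolate RNA, DNase-treat, reverse-transcribe; PCR and FAM-label reporter cDNA; digest with HpaI 2h at 37 C; run capillary electrophoresis. Activity fitted both directions against DMSO.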

Test [6] in a line: ATG_TCF_b_cat_CIS: Attagene CIS-FACTORIAL HepG2 Assay for human T-Cell-Factor with beta-catenin (TCF/b-cat) (AID 2282965). The conditions noted are these: HepG2 TCF/beta-catenin cis-reporter transcription, actives raise or lower the signal. The gist of the method:
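Cells of the HepG2 line carry transiently transfected reporter units whose promoters respond to endogenous factors. Twenty-four hours post-dosing, reporter mRNA induction is measured by fluorescent RT-PCR and capillary electrophoresis, with DMSO as baseline.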

Test [7] can be described thus: ATG_TAL_CIS: Attagene CIS-FACTORIAL HepG2 Assay for human TAL Basal Promoter (AID 2282966).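 Further: background control endpoint measuring basal TAL promoter reporter mRNA not a specific factor.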 The conditions noted are these: HepG2 Attagene cis-factorial TAL promoter reporter; actives raise or lower the signal. The gist of the method:
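Human hepatoma HepG2 cells, transfected with promoter-regulated reporter units, were treated 24 h. Reporter transcript levels, measured through RT-PCR and capillary electrophoresis, were fitted for gain or loss relative to DMSO.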

A short description of test [8]: ATG_TGFb_CIS: Attagene CIS-FACTORIAL HepG2 Assay for human Transforming Growth Factor (TGF) (AID 2282967). The conditions noted are these: HepG2 Attagene CIS TGFb reporter, mRNA transcription; actives raise or lower the signal. The gist of the method: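 Cells were dosed for 24 hours, after which total RNA was reverse-transcribed and reporter sequences amplified, labeled and sized by capillary electrophoresis. Activity was fitted in both directions against DMSO.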

Test [9] is described as follows: ATG_VDRE_CIS: Attagene CIS-FACTORIAL HepG2 Assay for human Vitamin D Receptor Element (VDRE) (AID 2282968). The conditions noted are these: HepG2 VDRE cis-reporter transcription, actives raise or lower the signal. The gist of the method: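 Transient MRTU transfection of HepG2, 24 h compound exposure. Readout: reporter transcripts via RT-PCR and capillary electrophoresis, fluorescence. Bidirectional fit vs DMSO.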

Test [10] concerns the target Nuclear receptor subfamily 1 group I member 3 (Homo sapiens) (UniProt Q14994). Kind of test: ATG_CAR_TRANS: Attagene TRANS-FACTORIAL HepG2 Assay for human Constitutive Androstane Receptor (CAR) (AID 2282969; active means hit-call score of the fitted dose curve at least 0.9, where 1 is the maximum;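 further: activators raise reporter mRNA above DMSO so AC50 marks induction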). The note with it: HepG2 Attagene TRANS-FACTORIAL CAR reporter. Put shortly: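 Transiently transfected HepG2, multiplex TRANS reporters (CAR-Gal4 chimera driving GAL4-UAS reporter). 24 h dosing. Readout: reporter transcript by RT-PCR + capillary electrophoresis, fluorescence intensity; positive direction vs DMSO.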

Test [11] has as its target Estrogen receptor (Homo sapiens) (UniProt P03372). Kind of test: ATG_ERa_TRANS: Attagene TRANS-FACTORIAL HepG2 Assay for human Estrogen Receptor alpha (ERa) (AID 2282970; active means hit-call score of the fitted dose curve at least 0.9, where 1 is the maximum). The conditions noted are these: HepG2 Attagene TRANS ERa GAL4 reporter, mRNA. The gist of the method: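 Signal derives from fluorescence of labelled reporter PCR fragments separated by capillary electrophoresis. HepG2 cells transiently carrying multiple GAL4-UAS reporter units were treated 24 hours, and induction above DMSO baseline was fitted as activity.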

The target of test [12] is X-box-binding protein 1 (Homo sapiens) (UniProt P17861). The experiment in a line: ATG_Xbp1_CIS: Attagene CIS-FACTORIAL HepG2 Assay for human X-box Binding Protein 1 (XBP1) (AID 2282972). The note with it: HepG2 XBP1 cis-element reporter, Attagene multiplex; actives raise or lower the signal. The gist of the method: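 Reporter transcripts were quantified by RT-PCR with fluorescent primer extension and capillary electrophoresis after 24 h chemical exposure. Cells: transiently transfected HepG2 carrying cis-regulated reporter constructs; data fitted bidirectionally relative to DMSO.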
X-box-binding protein 1 (Homo sapiens), sequence (P17861 whole entry, looked up): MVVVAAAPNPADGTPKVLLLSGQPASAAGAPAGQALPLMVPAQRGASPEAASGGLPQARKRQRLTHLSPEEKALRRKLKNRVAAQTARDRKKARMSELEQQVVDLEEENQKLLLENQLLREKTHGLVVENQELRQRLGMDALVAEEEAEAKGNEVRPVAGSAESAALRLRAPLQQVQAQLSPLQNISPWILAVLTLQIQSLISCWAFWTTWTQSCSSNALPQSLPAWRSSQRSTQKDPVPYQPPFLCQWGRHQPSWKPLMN

The nature of test [13]: ATG_M_19_TRANS: Attagene TRANS-FACTORIAL HepG2 Assay for M19 Transcription Factor (Internal Marker) (AID 2282974; active means hit-call score of the fitted dose curve at least 0.9, where 1 is the maximum). The conditions noted are these: HepG2 Attagene TRANS-FACTORIAL M19 internal marker reporter. Put shortly:
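Multiplexed TRANS format: HepG2 liver cells bearing transient GAL4-UAS reporter units, chemical treatment 24 h, reporter transcripts quantified by RT-PCR plus capillary electrophoresis. DMSO defines baseline.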

Test [14] concerns the target Bile acid receptor (Homo sapiens) (UniProt Q96RI1). The experiment in a line: ATG_FXR_TRANS: Attagene TRANS-FACTORIAL HepG2 Assay for Farnesoid X Receptor (FXR) (AID 2282979; active means hit-call score of the fitted dose curve at least 0.9, where 1 is the maximum;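 further: hits raise reporter mRNA above DMSO so AC50 marks FXR activation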). The conditions noted are these: HepG2 Attagene TRANS FXR-GAL4 reporter transcription. The gist of the method:
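After 24 h chemical treatment of transfected HepG2 cells, GAL4-UAS reporter transcripts driven by an exogenous FXR-GAL4 fusion were measured by RT-PCR and capillary electrophoresis. Increases over DMSO were fitted.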

The nature of test [15]: ATG_RORE_CIS: Attagene CIS-FACTORIAL HepG2 Assay for human RAR-related Orphan Receptor Element (RORE) (AID 2282959). The note with it: HepG2 Attagene cis-factorial RORE reporter, mRNA; actives raise or lower the signal. Put shortly:
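Transfect HepG2 with MRTUs; treat 24 h; extract RNA; RT with oligo(dT); PCR with reporter-specific primers; 6-FAM primer extension; HpaI digest 2 h at 37 C; capillary electrophoresis. Fit vs DMSO, bidirectional.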

A short description of test [16]: ATG_GAL4_TRANS: Attagene TRANS-FACTORIAL HepG2 Assay for GAL4 (Internal Marker) (AID 2282976; active means hit-call score of the fitted dose curve at least 0.9, where 1 is the maximum). The conditions noted are these: HepG2 Attagene TRANS GAL4 internal marker reporter. Put shortly:
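Liver HepG2 line bearing multiplexed GAL4-UAS reporter constructs; 24 h chemical treatment. Transcripts were quantified as fluorescent fragments on capillary electrophoresis after RT-PCR and HpaI cut, with activity fitted upward from DMSO.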

Test [17] is described as follows: ATG_PPRE_CIS: Attagene CIS-FACTORIAL HepG2 Assay for human Peroxisome Proliferator-activated Response Element (PPRE) (AID 2282958). The note with it: HepG2 PPRE cis-element reporter, Attagene transcription factor profiling; actives raise or lower the signal. The gist of the method: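 DMSO served as negative control and baseline for bidirectional curve fitting. Signal came from PPRE-regulated reporter mRNA in HepG2 cells, measured 24 h post-dosing by RT-PCR, 6-FAM primer extension and capillary electrophoresis.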

In test [18] the target is Estrogen-related receptor gamma (Homo sapiens) (UniProt P62508). Kind of test: ATG_ERRg_TRANS: Attagene TRANS-FACTORIAL HepG2 Assay for human Estrogen-Related Receptor gamma (ERRg) (AID 2282977; active means hit-call score of the fitted dose curve at least 0.9, where 1 is the maximum;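 further: hits increase reporter signal over DMSO so potencies reflect activators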). The note with it: HepG2 Attagene TRANS reporter, ERRg transactivation. Put shortly:
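Readout: fluorescent reporter-mRNA fragments resolved by capillary electrophoresis after RT-PCR and HpaI cut. Cells: transiently transfected HepG2 carrying GAL4-UAS reporters driven by exogenous NR-Gal4 chimeras, dosed 24 h. Activity fitted upward relative to DMSO baseline.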

For test [19], the target named is Glucocorticoid receptor (Homo sapiens) (UniProt P04150). The experiment in a line: ATG_GR_TRANS: Attagene TRANS-FACTORIAL HepG2 Assay for human Glucocorticoid Receptor (GR) (AID 2282978; active means hit-call score of the fitted dose curve at least 0.9, where 1 is the maximum;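 further: activators score as hits since higher reporter transcript over DMSO is fitted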). The conditions noted are these: HepG2 Attagene TRANS GR reporter, mRNA transcription. Put shortly:
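Transiently transfected HepG2 cells express chimeric NR-GAL4 proteins acting on GAL4-UAS reporter units. Compounds are applied for 24 h. mRNA induction over DMSO is measured by capillary electrophoresis.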

A word on the AC50: it is the midpoint of the concentration-response curve, whichever way the signal moves.

Glucocorticoid receptor (Homo sapiens), sequence (P04150 whole entry, looked up, the tested form may be a part): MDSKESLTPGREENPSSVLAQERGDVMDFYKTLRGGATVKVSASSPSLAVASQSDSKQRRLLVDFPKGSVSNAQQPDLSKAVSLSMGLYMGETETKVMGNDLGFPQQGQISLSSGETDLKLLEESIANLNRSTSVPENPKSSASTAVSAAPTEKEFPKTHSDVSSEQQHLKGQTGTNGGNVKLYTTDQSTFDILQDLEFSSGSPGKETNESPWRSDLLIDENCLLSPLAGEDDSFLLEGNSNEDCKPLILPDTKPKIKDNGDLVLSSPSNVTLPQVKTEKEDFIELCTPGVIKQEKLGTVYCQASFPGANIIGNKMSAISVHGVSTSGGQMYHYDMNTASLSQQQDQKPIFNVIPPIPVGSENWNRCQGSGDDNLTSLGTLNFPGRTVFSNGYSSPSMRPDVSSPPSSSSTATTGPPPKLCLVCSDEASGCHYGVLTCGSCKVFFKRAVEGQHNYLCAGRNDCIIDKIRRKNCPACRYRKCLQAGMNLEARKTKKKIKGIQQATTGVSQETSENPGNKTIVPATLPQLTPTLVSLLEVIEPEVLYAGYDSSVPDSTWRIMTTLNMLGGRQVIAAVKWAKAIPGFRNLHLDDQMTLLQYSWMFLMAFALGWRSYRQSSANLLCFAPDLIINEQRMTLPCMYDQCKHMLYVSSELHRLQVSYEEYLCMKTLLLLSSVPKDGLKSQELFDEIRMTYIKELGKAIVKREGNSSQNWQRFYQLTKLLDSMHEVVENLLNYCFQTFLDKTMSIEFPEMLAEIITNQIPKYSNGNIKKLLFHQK
Nuclear receptor subfamily 1 group I member 3 (Homo sapiens), sequence (Q14994 whole entry, looked up, the tested form may be a part): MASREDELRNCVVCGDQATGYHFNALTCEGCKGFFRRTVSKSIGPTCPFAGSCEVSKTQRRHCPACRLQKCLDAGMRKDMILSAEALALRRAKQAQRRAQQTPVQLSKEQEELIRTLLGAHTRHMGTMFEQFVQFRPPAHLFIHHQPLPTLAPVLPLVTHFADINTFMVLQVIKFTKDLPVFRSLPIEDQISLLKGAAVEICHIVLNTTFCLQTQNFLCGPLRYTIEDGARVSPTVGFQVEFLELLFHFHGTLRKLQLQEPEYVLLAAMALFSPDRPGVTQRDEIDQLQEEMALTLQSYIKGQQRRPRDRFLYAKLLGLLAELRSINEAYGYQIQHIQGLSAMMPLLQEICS
Transcription factor Sp1 (Homo sapiens), sequence (P08047 whole entry, looked up): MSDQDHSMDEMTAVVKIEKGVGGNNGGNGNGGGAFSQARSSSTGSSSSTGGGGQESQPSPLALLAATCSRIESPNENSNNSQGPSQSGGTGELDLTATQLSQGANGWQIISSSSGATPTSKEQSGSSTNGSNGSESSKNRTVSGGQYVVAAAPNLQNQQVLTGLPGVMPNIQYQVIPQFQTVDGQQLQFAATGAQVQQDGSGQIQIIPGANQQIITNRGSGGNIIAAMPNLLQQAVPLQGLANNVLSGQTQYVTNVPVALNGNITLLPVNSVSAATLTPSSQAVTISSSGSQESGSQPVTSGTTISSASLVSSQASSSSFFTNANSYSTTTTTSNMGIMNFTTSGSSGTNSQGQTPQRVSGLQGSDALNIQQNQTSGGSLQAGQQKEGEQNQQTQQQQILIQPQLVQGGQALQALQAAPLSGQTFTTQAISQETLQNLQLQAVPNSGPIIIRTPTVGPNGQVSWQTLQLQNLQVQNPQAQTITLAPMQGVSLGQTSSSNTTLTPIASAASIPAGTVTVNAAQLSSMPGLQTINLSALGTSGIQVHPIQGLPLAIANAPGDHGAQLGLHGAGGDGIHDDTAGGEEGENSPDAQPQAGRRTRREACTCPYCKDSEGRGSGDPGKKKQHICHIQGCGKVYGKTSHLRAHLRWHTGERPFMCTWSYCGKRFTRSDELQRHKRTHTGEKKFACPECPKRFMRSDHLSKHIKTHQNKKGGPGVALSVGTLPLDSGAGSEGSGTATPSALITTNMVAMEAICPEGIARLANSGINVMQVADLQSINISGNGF
Estrogen-related receptor gamma (Homo sapiens), sequence (P62508 whole entry, looked up, the tested form may be a part): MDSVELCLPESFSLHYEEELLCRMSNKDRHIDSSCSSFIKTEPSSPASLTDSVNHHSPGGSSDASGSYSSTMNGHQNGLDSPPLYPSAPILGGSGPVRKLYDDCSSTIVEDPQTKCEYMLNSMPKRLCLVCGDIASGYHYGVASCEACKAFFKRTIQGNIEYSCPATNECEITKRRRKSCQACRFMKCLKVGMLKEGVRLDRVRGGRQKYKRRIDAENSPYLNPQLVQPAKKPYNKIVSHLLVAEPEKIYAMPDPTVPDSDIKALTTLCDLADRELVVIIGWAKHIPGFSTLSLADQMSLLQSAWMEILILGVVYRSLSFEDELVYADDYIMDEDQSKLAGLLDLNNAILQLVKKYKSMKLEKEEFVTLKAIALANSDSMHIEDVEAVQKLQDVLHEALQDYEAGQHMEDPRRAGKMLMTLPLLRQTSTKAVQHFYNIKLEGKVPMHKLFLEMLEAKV
Signal transducer and activator of transcription 3 (Homo sapiens), sequence (P40763 whole entry, looked up, the tested form may be a part): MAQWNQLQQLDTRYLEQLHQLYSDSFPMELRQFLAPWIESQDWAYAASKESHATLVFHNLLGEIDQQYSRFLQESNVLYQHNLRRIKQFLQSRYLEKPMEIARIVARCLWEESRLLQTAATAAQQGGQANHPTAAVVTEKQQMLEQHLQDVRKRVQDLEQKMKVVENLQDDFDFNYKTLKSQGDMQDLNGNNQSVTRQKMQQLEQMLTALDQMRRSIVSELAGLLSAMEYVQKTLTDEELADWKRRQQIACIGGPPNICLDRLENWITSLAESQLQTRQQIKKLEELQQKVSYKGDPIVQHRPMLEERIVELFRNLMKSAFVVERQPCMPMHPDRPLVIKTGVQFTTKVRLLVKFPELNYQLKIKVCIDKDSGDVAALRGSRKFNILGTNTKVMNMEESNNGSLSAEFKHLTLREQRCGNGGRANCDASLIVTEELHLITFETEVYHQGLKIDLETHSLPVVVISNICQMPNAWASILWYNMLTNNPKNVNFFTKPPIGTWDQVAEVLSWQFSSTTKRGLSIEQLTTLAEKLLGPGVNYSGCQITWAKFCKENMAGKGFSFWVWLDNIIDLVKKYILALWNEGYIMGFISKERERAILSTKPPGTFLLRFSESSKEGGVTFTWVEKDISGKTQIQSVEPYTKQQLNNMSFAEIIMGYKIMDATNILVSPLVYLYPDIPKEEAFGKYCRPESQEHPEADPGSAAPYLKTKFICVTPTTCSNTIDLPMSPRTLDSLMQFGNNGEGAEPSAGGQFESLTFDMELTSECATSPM
Estrogen receptor (Homo sapiens), sequence (P03372 whole entry, looked up, the tested form may be a part): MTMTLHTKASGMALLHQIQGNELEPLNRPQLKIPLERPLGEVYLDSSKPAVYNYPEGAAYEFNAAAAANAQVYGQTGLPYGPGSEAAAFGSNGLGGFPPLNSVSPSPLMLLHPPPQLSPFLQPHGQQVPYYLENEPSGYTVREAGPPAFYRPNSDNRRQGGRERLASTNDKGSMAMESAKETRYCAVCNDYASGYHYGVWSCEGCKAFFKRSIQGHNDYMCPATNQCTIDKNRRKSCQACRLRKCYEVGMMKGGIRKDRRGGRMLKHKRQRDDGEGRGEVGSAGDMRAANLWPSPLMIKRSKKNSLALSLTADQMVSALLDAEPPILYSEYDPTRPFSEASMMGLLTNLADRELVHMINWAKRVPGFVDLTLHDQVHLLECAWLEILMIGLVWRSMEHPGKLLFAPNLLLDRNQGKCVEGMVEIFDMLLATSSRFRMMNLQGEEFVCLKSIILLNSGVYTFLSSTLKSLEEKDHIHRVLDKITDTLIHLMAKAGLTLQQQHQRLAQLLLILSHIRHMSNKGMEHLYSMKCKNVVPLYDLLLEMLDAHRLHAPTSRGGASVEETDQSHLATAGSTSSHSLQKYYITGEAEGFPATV
Bile acid receptor (Homo sapiens), sequence (Q96RI1 whole entry, looked up, the tested form may be a part): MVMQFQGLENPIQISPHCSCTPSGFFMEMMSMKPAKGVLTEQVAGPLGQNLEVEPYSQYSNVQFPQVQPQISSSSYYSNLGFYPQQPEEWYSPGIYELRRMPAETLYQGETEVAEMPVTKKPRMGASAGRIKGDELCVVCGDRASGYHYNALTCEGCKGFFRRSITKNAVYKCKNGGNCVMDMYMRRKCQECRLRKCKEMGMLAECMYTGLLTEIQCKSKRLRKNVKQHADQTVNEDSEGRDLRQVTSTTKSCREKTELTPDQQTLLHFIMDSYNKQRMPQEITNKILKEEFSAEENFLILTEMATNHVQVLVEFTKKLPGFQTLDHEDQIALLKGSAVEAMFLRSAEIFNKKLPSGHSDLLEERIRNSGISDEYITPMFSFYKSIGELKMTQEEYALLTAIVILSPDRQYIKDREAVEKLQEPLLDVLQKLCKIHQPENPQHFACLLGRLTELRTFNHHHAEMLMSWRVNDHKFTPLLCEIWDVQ

As for `Cc1c(C)c2c(c(C)c1O)CCC(C)(COc1ccc(CC3SC(=O)NC3=O)cc1)O2` (configuration not stated), the molecule was called inactive in [1], in [2], in test [4], in test [5], in test [7] and in test [8]. Further, the molecule was called inactive in test [10], in test [11], in test [12] and in test [13]. The AC50 is 1.6 µM (active) in test [3], 18.5 µM (active) in test [6], 13.9 µM (active) in test [9] and 17.4 µM (active) in test [14].
In the case of `CC(C)c1cccc(C(C)C)c1NC(=O)NS(=O)(=O)c1cc(C(C)(C)O)co1`, the outcome in [15], in test [1], in test [2], in test [4], in test [5] and in test [6] was inactive. For the same molecule, the call in test [7], in test [8], in [12] and in test [16] was inactive. Moreover, the half-maximal activity concentration (AC50) in [9] is 29.7 µM (active).
On to `Cc1ccc(-c2cc(C(F)(F)F)nn2-c2ccc(S(N)(=O)=O)cc2)cc1`, for which the outcome in [17], in [1], in test [2], in test [4], in test [5] and in [6] was inactive. For the same molecule, the outcome in test [7], in test [8], in test [11], in test [12], in [18] and in test [19] was inactive.
Consider `CC(N)=O`, for which the outcome in test [15], in test [1], in test [2], in test [4], in test [5] and in test [6] was inactive. Besides, the outcome in [7], in test [8], in [12], in test [16] and in test [19] was inactive.
Consider `c1ccc2occc2c1`, for which the result in test [15], in test [1], in test [2], in test [4], in test [5] and in [6] was inactive. The outcome in test [7], in [8], in test [9], in [10], in test [12] and in test [18] was inactive. In test [14], the molecule was called inactive.
For `CC(C)(C)c1ccccc1`, the outcome in test [15], in test [1], in test [2], in test [4], in test [5] and in test [6] was inactive. Besides, the call in test [7], in [8], in test [9], in test [10] and in test [18] was inactive.
